ADAM10 inh = human ADAM10 inhibitors, primary screen, biochemical, QFRET, HTS | recombinant ADAM10, EDANS/DABCYL FRET peptide cleavage, 3 h | Disintegrin and metalloproteinase domain-containing protein 10 (Homo sapiens), O14672 | actives 0.62% (n = 370,000) | inhibition, % at 7 µM;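 active = inhibition above a per-campaign cutoff equal to the mean of compounds falling between control-based bounds plus 3 SD, cut at about 20% in these data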
proKLK7 act = proKLK7 zymogen activators, primary screen, biochemical, fluorescence intensity. Kallikrein-7 (Homo sapiens), P49862. purified proKLK7, EDANS-DABCYL substrate fluorescence; 100% is mature enzyme control, 0% vehicle. activation, % at 7 µM. actives 0.9% (n = 370,000). AID 652039, 2013;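 active = activation above the mean of all tested compounds plus 3 SD, computed per campaign excluding outliers beyond control limits, cut at about 13% in these data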
FAS TE block = FAS thioesterase domain inhibitors, primary screen, biochemical, fluorescence intensity, uHTS. inhibition, % at 15 µM. actives 0.67% (n = 360,000). recombinant FAS-TE, OMFH fluorogenic substrate, fluorescence endpoint. Fatty acid synthase (Homo sapiens), P49327;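 active = compounds whose normalised, plate-corrected inhibition of enzyme fluorescence in the single-dose primary screen is 50% or more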
ADAM17 inh = ADAM17 inhibitors, primary screen, biochemical, QFRET; Disintegrin and metalloproteinase domain-containing protein 17 (Homo sapiens), P78536; actives 0.83% (n = 370,000); AID 720648, 2013; inhibition, % at 6.95 µM; recombinant ADAM17, EDANS/DABCYL FRET peptide cleavage;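 active = inhibition above the mean of compounds lying between control limits plus 3 SD, set per campaign, cut at about 8.5% in these data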
Target sequence (P78536 215-824 limits assumed): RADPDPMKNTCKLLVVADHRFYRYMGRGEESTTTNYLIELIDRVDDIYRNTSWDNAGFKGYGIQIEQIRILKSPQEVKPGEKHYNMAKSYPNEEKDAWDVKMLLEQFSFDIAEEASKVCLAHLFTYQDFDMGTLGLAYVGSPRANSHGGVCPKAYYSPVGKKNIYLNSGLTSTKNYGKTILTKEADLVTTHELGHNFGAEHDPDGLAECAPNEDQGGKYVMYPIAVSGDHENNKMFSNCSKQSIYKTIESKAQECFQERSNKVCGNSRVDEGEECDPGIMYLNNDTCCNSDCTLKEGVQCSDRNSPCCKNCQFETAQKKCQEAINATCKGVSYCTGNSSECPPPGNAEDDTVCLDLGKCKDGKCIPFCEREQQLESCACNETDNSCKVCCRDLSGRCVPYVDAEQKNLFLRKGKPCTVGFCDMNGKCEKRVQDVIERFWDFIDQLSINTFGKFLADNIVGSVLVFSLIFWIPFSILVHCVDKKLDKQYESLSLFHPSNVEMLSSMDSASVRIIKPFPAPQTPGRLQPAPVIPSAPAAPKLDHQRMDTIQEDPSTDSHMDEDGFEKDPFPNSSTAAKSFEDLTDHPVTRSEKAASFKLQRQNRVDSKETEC
GRIN3A LBD mod = binders of NR3A ligand-binding domain, primary screen, biophysical, differential scanning fluorimetry, uHTS | actives 2.5% (n = 340,000) | Tm shift relative to glycine control, % at 25 µM | AID 1259313, 2017 | Glutamate receptor ionotropic, NMDA 3A (GRIN3A) ligand-binding domain | NR3A LBD differential scanning fluorimetry, Tm shift; 0% = protein alone, 100% = glycine-bound protein;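 active = melting temperature shift of at least 10% of the positive control shift, at one fixed dose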
FAS-TE conf = FAS thioesterase domain inhibitors, confirmation, biochemical, fluorescence intensity, single concentration; shares compounds with FAS TE block; recombinant FAS-TE, OMFH fluorogenic substrate; inhibition, % at 15 µM; actives 45% (n = 2,300); AID 624325, 2012;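 active = compounds inhibiting the enzyme by at least 50% at 15 µM in any one of the replicates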
Of the large screens only hits and unclear results are named; the others gave an inactive call (follow-up assays come after a bar, where shown). Only some compounds are listed: those with a hit (about 4.6% of all), similar ones and a draw of the others.

CCCCC(=O)N=c1sc2cc([N+](=O)[O-])ccc2n1C	none
CCC[C@H]1[C@@H](OC(=O)N2CCN(c3ccccc3)CC2)CC[C@@]23CCCN2C(=O)CCC[C@@H]13	none (no result: proKLK7 act, FAS TE block, GRIN3A LBD mod)
COC(=O)CN1CCN(C(=O)c2nocc2C)CC1	none (no result: FAS TE block, GRIN3A LBD mod)
O=C(Nc1ncc2c(n1)-c1ccccc1CC2)c1ccc(Cl)cc1	none
CCOc1ccc(C(=O)COC(=O)Cn2cnc3c2c(=O)n(C)c(=O)n3C)cc1	none
O=C(Nc1ccc(Br)cc1)c1cccc(-n2cnnn2)c1	FAS TE block 52, GRIN3A LBD mod 39 | FAS-TE conf 31
O=C(NC(NC(=S)Nc1c(Cl)cccc1Cl)C(Cl)(Cl)Cl)c1cccc([N+](=O)[O-])c1 (stereo unspecified)	FAS TE block 55 | FAS-TE conf inactive
O=C(O)CC(NC(=O)C(c1ccccc1)c1ccccc1)c1cccc([N+](=O)[O-])c1 (stereo unspecified)	FAS TE block 52 | FAS-TE conf 64
O=C(N/N=C/c1cccs1)c1cccc(NC(=O)c2ccc(Cl)cc2)c1	none (no result: FAS TE block, GRIN3A LBD mod)
O=C(NNc1c(Cl)cc(Cl)cc1Cl)c1cccc([N+](=O)[O-])c1	FAS TE block 55 | FAS-TE conf 58
CCN(CC)CCCNc1nnc(C)c(=O)[nH]1	GRIN3A LBD mod 11
COc1ccc(COC(=O)c2cc([N+](=O)[O-])ccc2N2CCOCC2)cc1F	FAS TE block 54 | FAS-TE conf inactive
CCOC(=O)CC(NC(=O)c1cc2ccccc2oc1=O)c1cccc([N+](=O)[O-])c1 (stereo unspecified)	FAS TE block 50 | FAS-TE conf 55
CC1CN(Cc2c(O)ccc3c2oc(=O)c2ccccc23)CC(C)O1 (stereo unspecified)	none
Cc1nc(Sc2ccc(Br)cc2)c(C#N)c(C)c1[N+](=O)[O-]	FAS TE block 61 | FAS-TE conf inactive
COC(=O)[C@@H]1C[C@@]2(c3ccccc3)c3ccccc3N(S(=O)(=O)c3ccccc3)[C@H]2N1C(=O)CNC1CCCCC1	none (no result: FAS TE block, GRIN3A LBD mod)
C#CCn1c(=NC(=O)c2ccc(S(=O)(=O)N3CCc4ccccc4C3)cc2)sc2cc(S(N)(=O)=O)ccc21	none (no result: ADAM10 inh, proKLK7 act, ADAM17 inh)
O=C(Nc1cc([N+](=O)[O-])ccc1Cl)C(Sc1ccccc1)c1ccccc1 (stereo unspecified)	FAS TE block 73 | FAS-TE conf 67
O=C1OCCN1C(=O)[C@H]1[C@H](c2ccc(Cl)cc2)C(c2ccccc2)=NN1c1ccc(Br)cc1	FAS TE block 81.1, GRIN3A LBD mod 15.4 | FAS-TE conf inactive
COC(=O)CC(NC(=O)Nc1ccc(C)cc1)c1cccc([N+](=O)[O-])c1 (stereo unspecified)	FAS TE block 53 | FAS-TE conf 65
COC(=O)c1sc2ccccc2c1NC(=O)c1ccc(S(=O)(=O)N2CCCCC2)cc1	FAS TE block 62 | FAS-TE conf inactive
COc1ccc([N+](=O)[O-])cc1NC(=O)CC(c1ccccc1)c1ccccc1	FAS TE block 62 | FAS-TE conf 54
CC[C@@]12C(=O)N(c3cccc(F)c3)C(=O)N1[C@H](c1ccc(Cl)cc1)[C@@H]1C(=O)N(C3CCCCC3)C(=O)[C@@H]12	FAS TE block 67 | FAS-TE conf inactive
C=CCN=C1NC(c2cccc(Cl)c2)C(C(=O)OC)=C(C)N1C (stereo unspecified)	none (no result: FAS TE block, GRIN3A LBD mod)
O=C(N/C(=C/C=C\c1ccccc1)C(=O)N1CCOCC1)c1ccc(Br)cc1	FAS TE block 65 | FAS-TE conf 61
COc1cc(/C=C(\C(=O)O)c2ccc(S(=O)(=O)N3CCCC3)s2)cc(OC)c1	none
CCOC(=O)C1=C(c2ccccc2)NC(=S)NC1c1ccc(C)c([N+](=O)[O-])c1 (stereo unspecified)	none
COC(=O)c1cc(-c2ccc(C(C)(C)C)cc2)c(=O)n2c1CCC2	none (no result: FAS TE block, GRIN3A LBD mod)
C=C(C)Cn1c(SCC(=O)N/N=C(\C)c2ccc([N+](=O)[O-])cc2)nnc1-c1ccc(Br)cc1	none (no result: FAS TE block, GRIN3A LBD mod)
CCOc1ccc(CCNC(=O)c2cc3sccc3n2CC)cc1OC	none (no result: FAS TE block, GRIN3A LBD mod)
O=C(Nc1nc(-c2ccccc2)c(C(=O)c2ccccc2)s1)c1ccc(S(=O)(=O)N2CCCC2)cc1	FAS TE block 83, GRIN3A LBD mod 14 | FAS-TE conf inactive
O=C(/C=C/c1ccc(Cl)cc1)Nc1ccc(N2CCOCC2)cc1	none
COc1ccc(C2CC(=O)C(c3cccc(F)c3)=CN2Cc2ccccc2)cc1 (stereo unspecified)	none (no result: FAS TE block, GRIN3A LBD mod)
N/C(=N\c1nc2c(c(=O)[nH]1)CCCC2)Nc1ccccc1	none
COc1ccc(NC(=O)CN(c2ccc([N+](=O)[O-])cc2)S(=O)(=O)c2ccccc2)c(OC)c1	FAS TE block 70 | FAS-TE conf 68
Cc1ccc(NC(=O)CSc2nnc(NC(=O)C3CC3)s2)cc1	none
Cc1ccc(S(=O)(=O)N(Cc2ccccc2)c2ccccc2C(=O)Nc2ccccc2C(=O)NCc2ccco2)cc1	FAS TE block 52.6 | FAS-TE conf inactive
N#Cc1ccc(CSc2nc3sc4c(c3c(=O)n2-c2ccc(Br)cc2)CCCC4)cc1	none (no result: FAS TE block, GRIN3A LBD mod)
CC(C)(C)C(=O)CSc1nnc(SCc2cccc3ccccc23)s1	none (no result: FAS TE block, GRIN3A LBD mod)
O=C(NNc1ccc([N+](=O)[O-])cc1)C12CC3CC(CC(C3)C1)C2	FAS TE block 51.6 | FAS-TE conf inactive
O=C(COc1ncnc2ccccc12)Nc1ccc(Cl)c([N+](=O)[O-])c1	FAS TE block 68 | FAS-TE conf 66
CCOC(=O)c1cc2c(=O)n3ccccc3nc2n(Cc2ccco2)c1=NC(=O)c1ccccc1OC	none
